A short description of test [1]: AP1 Signaling Pathway (AID 357).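 Further: ME-180 reporter cells stimulated with EGF at its EC50 level; on the % scale 0 is the no-effect control and ±100 the full control effect.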 The settings on record: ME-180 AP-1-bla reporter, EGF-induced, beta-lactamase ratio, 5 h; at 7.69 µM (top of the series) unless noted. In outline:
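Beta-lactamase reporter under AP-1 response element, ME-180 background. Stimulus: EC50 EGF. Compound exposure 5 h, 37 °C. Detection: CCF4, 2.5 h RT, 460/530 nm. Values: AC50 from titration.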

Test [2] has as its target Cytochrome P450 1A2 (Homo sapiens) (UniProt P05177). The test is described as follows: p450-cyp1a2 (AID 410; calls by dose curve; further: potency means the concentration at half of the fitted maximal effect). In a few lines: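 Luminescent readout of luciferin formed from Luciferin-ME by human CYP1A2; data normalized against complete inhibition by 57 uM furafylline. Enzyme 20nM, substrate 100uM at Km, 100mM KPO4 buffer, 60 min reaction at room temperature.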
Test [3] in a line: NFAT Signaling Pathway (AID 444).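 Further: carbachol stimulus at about its EC50 of 1 µM final; on the % scale 0 is the no-effect control and ±100 the full control effect.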 The settings on record: Jurkat NFAT-bla M1, carbachol, beta-lactamase ratio, 5 h; at 7.69 µM (top of the series) unless noted. In outline:
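Jurkat cells carrying an NFAT-driven β-lactamase reporter and co-transfected muscarinic M1 receptor were treated with compound plus carbachol (1 uM final, an EC50 level) for 5 h at 37 °C. CCF4 loading followed for 1 h at RT; 460/530 nm ratio gave %activity.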

A short description of test [4]: Stat Signaling Pathway (AID 446).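 Further: ME-180 cervical cancer cells given 40 pM IL-6 alongside compound; SIE-controlled beta-lactamase reporter measured as 460/530 nm FRET emission ratio; on the % scale 0 is the no-effect control and ±100 the full control effect.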 The settings on record: ME-180 SIE beta-lactamase reporter, IL-6 stimulated, 5 h; at 7.69 µM (top of the series) unless noted. In outline:
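Reporter line: ME-180 cervical carcinoma, SIE-beta-lactamase. Treatment: compound with 40 pM IL-6, 5 hrs, 37 C, in low-serum OPTI-MEM with 10 mM HEPES pH 7.3. Detection: 460/530 nm fluorescence.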

Test [5] concerns the target Glucocorticoid receptor (Homo sapiens) (UniProt P04150). Kind of test: GR-GFP Redistribution (AID 450;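 active means compounds whose dose series gives a full or clear partial fitted curve of increased nuclear translocation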; further: potency means the concentration at half of the fitted maximal effect). The settings on record: U2OS GR-GFP nuclear translocation, laser cytometry, 2 h.
Test [6] has the same target. The test is described as follows: GR-EFC Redistribution (AID 451; calls by dose curve; further: potency means the concentration at half of the fitted maximal effect). Conditions: CHO-K1 GR-EFC translocation, beta-gal luminescence, 2 h. In outline: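 CHO-K1 cells stably expressing nuclear-localized β-gal enzyme acceptor and GR fused C-terminally to the enzyme donor fragment; ligand-driven nuclear translocation restores β-gal by complementation. Compounds titrated up to 46 uM final, 2 h at 37 °C; luminescence read.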

Test [7] deals with Mitogen-activated protein kinase 10 (Mus musculus) (UniProt Q61831). Kind of test: JNK3 AlphaScreen Assay (AID 530).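 Further: kinase came from lysate of stimulated human HepG2 cells; signal reports phosphorylation of biotinylated GST-cJun 1-79 at Ser73 with 10 µM ATP; on the % scale 0 is the no-effect control and ±100 the full control effect.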 In a few lines:
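Inhibitors reduce antibody binding to phosphorylated biotin-cJun, lowering AlphaScreen luminescence. Lysates from HepG2 cells pre-activated by IL-1beta plus TNF-alpha supplied JNK3; compounds were titrated.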
(In general: In Alpha technology, singlet oxygen from a donor bead excites a nearby acceptor bead.)

In test [8] the target is 3',5'-cyclic-AMP phosphodiesterase 4B (Homo sapiens) (UniProt Q07343). Kind of test: qHTS Assay for Inhibitors of PDE-IV (AID 607; active means well fitted activation curve with a large enough effect in the main read-out, with a control signal flat, not every such curve was filed as active; further: % of control where 0% means no effect). In a few lines: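 Cell-based read-out of cAMP via a modified cyclic nucleotide-gated channel and membrane potential dye (535/590 nm) in HEK293 cells expressing PDE4 endogenously. Compounds tested up to 22.9 uM final; 100 uM RO 20-1724 reference.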

Test [9] addresses Cytochrome P450 3A4 (Homo sapiens) (UniProt P08684). The test is described as follows: qHTS Assay for Activators of Cytochrome P450 3A4 (AID 885; active means well fitted curve in the direction sought with a large enough effect; an effect the other way counts as inactive or inconclusive; further: nearly all actives have a fitted effect of over 65% in size). In a few lines:
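Signal was normalized against complete inhibition by 57 uM ketoconazole. The reaction used 20nM CYP3A4 with 25uM Luciferin-PPXE, 10-min compound preincubation and a 60-min NADPH-supported step at RT.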

Test [10] deals with Cytochrome P450 2C19 (Homo sapiens) (UniProt P33261). The test is described as follows: qHTS Assay for Inhibitors and Substrates of Cytochrome P450 2C19 (AID 899; active means well fitted curve in the direction sought with a large enough effect; an effect the other way counts as inactive or inconclusive; further: nearly all actives have a fitted effect of over 60% in size; further: potency means the concentration at half of the fitted maximal effect). In a few lines: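 In 50mM KPO4, the reaction held 5nM enzyme and KM-level (10uM) Luciferin-H EGE; it ran 60 min at 37C after NADPH regeneration and a 10 min compound preincubation. Luminescence values were scaled to 57uM ketoconazole as complete inhibition.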
On the technique in general: Quantitative high-throughput screening tests each substance at several concentrations.

For test [11], the target named is Guanine nucleotide-binding protein G(i) subunit alpha-1 (Homo sapiens) (UniProt P63096). The test is described as follows: qHTS Assay for Inhibitors of RGS12 GoLoco Motif Activity (Green Fluorophore) (AID 879; active means well fitted curve in the direction sought with a large enough effect; an effect the other way counts as inactive or inconclusive;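 further: 0% = labeled peptide with Gαi1 and full inhibition = labeled peptide alone without protein; negative values mean loss of peptide binding seen as reduced polarization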). In outline: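 Fluorescence polarization assay: 50 nM Gαi1 with 10 nM FITC-labeled RGS12 GoLoco peptide in 10 mM Tris pH 7.5, 150 mM NaCl, 0.1 mM GDP, 0.05% NP40, 10 min at room temperature with compound.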

Test [12] addresses Muscarinic acetylcholine receptor M1 (Rattus norvegicus) (UniProt P08482). Kind of test: qHTS Assay for Antagonists of Acetylcholine Muscarinic M1 Receptor: Measurement of IP-One Response (AID 944; active means well fitted curve in the direction sought with a large enough effect; an effect the other way counts as inactive or inconclusive; further: nearly all actives have a fitted effect of over 75% in size). In outline: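 M1-CHO (rat), 2000 cells/well, overnight recovery; cpd 10 min; carbachol EC80 (200 nM), 30 min, HEPES buffer + 50 mM LiCl pH 7.4; IP-One HTRF, Ex 337, Em 620/665 nm.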

The target in test [13] is Pyruvate kinase (Leishmania mexicana) (UniProt Q27686). Kind of test: qHTS Validation Assay for Inhibitors of Leishmania Mexicana Pyruvate Kinase (AID 945; active means well fitted curve in the direction sought with a large enough effect; an effect the other way counts as inactive or inconclusive;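 further: 0% = DMSO only neutral control wells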). In outline:
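Eight-point qHTS titrations in triplicate, data normalized to DMSO neutral control. Reaction: 0.2 nM LmPYK E451W mutant, 0.5 mM PEP, 0.1 mM ADP, 7 mM MgCl2, pH 7.2, one hour at room temperature; luminescent ATP detection.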

For test [14], the target named is Pyruvate kinase PKM (Homo sapiens) (UniProt P14618). Kind of test: qHTS Assay for Activators of Human Muscle Pyruvate Kinase (AID 954; active means well fitted curve in the direction sought with a large enough effect, not every such curve was filed as active;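 further: 0% = uninhibited enzyme and -100% = no enzyme or full thiadiazolimine inhibition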). In outline: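 Human PKM2 activity is measured as ATP generation, detected by luciferase-coupled luminescence. The enzyme (0.1 nM) acts on 0.5 mM PEP and 0.1 mM ADP for 1 h at ambient temperature; data are normalized to uninhibited and full-inhibition wells.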

Test [15] addresses Alpha-galactosidase A (Homo sapiens) (UniProt P06280). The test is described as follows: Counterscreen for Glucocerebrosidase Inhibitors: qHTS Assay for Human alpha-Galactosidase at pH 4.5 (AID 992; active means well fitted curve in the direction sought with a large enough effect; an effect the other way counts as inactive or inconclusive; further: 0% is about no effect). In a few lines: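 Quantitative HTS: compounds tested from 0.7 nM up to 77 uM against 2 nM enzyme with 80 uM 4-MU alpha-D-galactopyranoside. The 20 min room-temperature reaction is stopped with 1M NaOH/1M glycine, pH 10.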
On the technique in general: A counterscreen serves to expose hits that act by an unwanted route or on another target.

The target of test [16] is alpha-glucosidase (Oryza sativa, rice) (UniProt Q653V4). Kind of test: Counterscreen for Glucocerebrosidase Inhibitors: qHTS Assay for Rice alpha-Glucosidase at pH 5.0 (AID 997; active means well fitted curve in the direction sought with a large enough effect; an effect the other way counts as inactive or inconclusive;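 further: 0% = full activity with enzyme and -100% = basal without enzyme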). In outline:
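Rice alpha-glucosidase (4 nM final) with 400 uM 4-methylumbelliferyl-alpha-D-glucopyranoside in citrate buffer pH 5.0, 20 min at room temperature, stopped at pH 10; fluorescence 365/440 nm, compounds 0.7 nM–77 uM, AC50 from Hill fits.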

Test [17] addresses Cytochrome P450 2C9 (Homo sapiens) (UniProt P11712). Kind of test: qHTS Assay for Inhibitors and Substrates of Cytochrome P450 2C9 (AID 883; active means well fitted curve in the direction sought with a large enough effect; an effect the other way counts as inactive or inconclusive; further: on the % scale 0 is the no-effect control and ±100 the full control effect; nearly all actives have a fitted effect of over 60% in size). In outline:
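CYP2C9 deoxyluciferin hydroxylation, 37C, 60 min with NADPH regeneration; 10nM enzyme, 100uM Luciferin-H (KM). Glo detection reagent stopped reaction; luminescence normalized to sulphaphenazole (57uM) full inhibition.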

The target in test [18] is Cytochrome P450 2D6 (Homo sapiens) (UniProt P10635). The test is described as follows: qHTS Assay for Inhibitors and Substrates of Cytochrome P450 2D6 (AID 891; active means well fitted curve in the direction sought with a large enough effect; an effect the other way counts as inactive or inconclusive;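 further: luciferin methyl ether substrate demethylated by CYP2D6 with NADPH regeneration; on the % scale 0 is the no-effect control and ±100 the full control effect; nearly all actives have a fitted effect of over 60% in size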). In outline:
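Human CYP2D6 (5 nM) with 30 uM Luciferin-ME EGE (at Km) in 100 mM KPO4, compound preincubated 10 min, then NADPH regeneration system for 60 min at room temperature. Luciferin read by luminescence; normalized to 1.43 uM quinidine.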

Test [19] in a line: qHTS Assay for Identification of Small Molecule Agonists for Thrombopoietin (TPO) Signaling Pathway (AID 917; active means well fitted curve in the direction sought with a large enough effect; an effect the other way counts as inactive or inconclusive; further: on the % scale 0 is the no-effect control and ±100 the full control effect). In outline: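 We measured Glycoprotein IIb promoter–luciferase output in IL-3-starved Ba/F3 murine cells expressing the human TPO receptor after 24 hrs at 37 C with compounds and 26 pM TPO.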

This is an account of results in PubChem BioAssay (NCATS).

“And” between values parts separate entries of the source, which are not always exact repeats. Identical values can stand only once. Unmarked numbers belong to inactive results. Inconclusive results are not listed. The source made the active and inactive calls. Unless noted, the call rests on the fitted dose curve; in most records, active means well fitted curve in either direction with a large enough effect (not every such curve was filed as active); inconclusive means small, poorly fitted or top-dose-only effect, or another doubt; inactive means flat fitted curve, though single readings scatter. A value given as a limit tells only on which side of the number the result lay.

Sequence of Cytochrome P450 1A2 (Homo sapiens) (P05177 whole entry, looked up): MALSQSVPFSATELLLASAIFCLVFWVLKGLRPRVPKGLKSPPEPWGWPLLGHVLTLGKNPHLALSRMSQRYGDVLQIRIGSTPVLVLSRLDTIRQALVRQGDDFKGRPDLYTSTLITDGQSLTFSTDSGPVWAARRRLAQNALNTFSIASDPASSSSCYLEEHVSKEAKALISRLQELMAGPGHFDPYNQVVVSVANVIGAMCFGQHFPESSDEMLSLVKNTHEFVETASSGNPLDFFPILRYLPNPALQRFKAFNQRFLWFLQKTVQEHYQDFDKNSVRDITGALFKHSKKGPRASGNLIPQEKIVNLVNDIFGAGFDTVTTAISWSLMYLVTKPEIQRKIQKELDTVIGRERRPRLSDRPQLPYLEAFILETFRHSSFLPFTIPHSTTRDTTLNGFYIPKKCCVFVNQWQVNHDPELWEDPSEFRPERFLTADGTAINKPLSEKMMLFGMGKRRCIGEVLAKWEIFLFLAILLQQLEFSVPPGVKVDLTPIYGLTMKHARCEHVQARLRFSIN
Sequence of Muscarinic acetylcholine receptor M1 (Rattus norvegicus) (P08482 whole entry, looked up): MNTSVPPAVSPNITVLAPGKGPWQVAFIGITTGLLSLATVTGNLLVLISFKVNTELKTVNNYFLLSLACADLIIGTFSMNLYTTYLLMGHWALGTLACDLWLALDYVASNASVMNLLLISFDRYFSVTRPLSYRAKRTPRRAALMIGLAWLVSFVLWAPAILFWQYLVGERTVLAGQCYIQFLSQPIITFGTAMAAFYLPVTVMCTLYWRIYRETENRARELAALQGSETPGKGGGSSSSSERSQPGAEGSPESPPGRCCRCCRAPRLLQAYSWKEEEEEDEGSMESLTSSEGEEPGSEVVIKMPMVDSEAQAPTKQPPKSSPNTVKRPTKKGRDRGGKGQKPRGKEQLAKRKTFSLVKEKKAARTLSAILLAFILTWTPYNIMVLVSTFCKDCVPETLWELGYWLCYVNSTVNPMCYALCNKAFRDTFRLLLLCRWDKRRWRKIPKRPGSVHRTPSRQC
Sequence of Alpha-galactosidase A (Homo sapiens) (P06280 whole entry, looked up): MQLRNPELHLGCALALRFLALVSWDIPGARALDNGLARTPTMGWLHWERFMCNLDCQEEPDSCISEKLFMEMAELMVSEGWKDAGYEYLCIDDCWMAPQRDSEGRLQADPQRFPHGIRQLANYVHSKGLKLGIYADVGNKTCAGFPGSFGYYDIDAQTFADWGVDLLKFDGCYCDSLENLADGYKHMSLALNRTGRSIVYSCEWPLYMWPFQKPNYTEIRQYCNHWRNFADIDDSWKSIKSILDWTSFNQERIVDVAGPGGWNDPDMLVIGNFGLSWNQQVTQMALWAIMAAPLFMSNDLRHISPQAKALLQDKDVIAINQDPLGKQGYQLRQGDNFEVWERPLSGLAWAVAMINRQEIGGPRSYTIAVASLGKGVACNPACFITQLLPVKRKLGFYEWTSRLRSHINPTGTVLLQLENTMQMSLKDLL
Sequence of Glucocorticoid receptor (Homo sapiens) (P04150 whole entry, looked up, the tested form may be a part): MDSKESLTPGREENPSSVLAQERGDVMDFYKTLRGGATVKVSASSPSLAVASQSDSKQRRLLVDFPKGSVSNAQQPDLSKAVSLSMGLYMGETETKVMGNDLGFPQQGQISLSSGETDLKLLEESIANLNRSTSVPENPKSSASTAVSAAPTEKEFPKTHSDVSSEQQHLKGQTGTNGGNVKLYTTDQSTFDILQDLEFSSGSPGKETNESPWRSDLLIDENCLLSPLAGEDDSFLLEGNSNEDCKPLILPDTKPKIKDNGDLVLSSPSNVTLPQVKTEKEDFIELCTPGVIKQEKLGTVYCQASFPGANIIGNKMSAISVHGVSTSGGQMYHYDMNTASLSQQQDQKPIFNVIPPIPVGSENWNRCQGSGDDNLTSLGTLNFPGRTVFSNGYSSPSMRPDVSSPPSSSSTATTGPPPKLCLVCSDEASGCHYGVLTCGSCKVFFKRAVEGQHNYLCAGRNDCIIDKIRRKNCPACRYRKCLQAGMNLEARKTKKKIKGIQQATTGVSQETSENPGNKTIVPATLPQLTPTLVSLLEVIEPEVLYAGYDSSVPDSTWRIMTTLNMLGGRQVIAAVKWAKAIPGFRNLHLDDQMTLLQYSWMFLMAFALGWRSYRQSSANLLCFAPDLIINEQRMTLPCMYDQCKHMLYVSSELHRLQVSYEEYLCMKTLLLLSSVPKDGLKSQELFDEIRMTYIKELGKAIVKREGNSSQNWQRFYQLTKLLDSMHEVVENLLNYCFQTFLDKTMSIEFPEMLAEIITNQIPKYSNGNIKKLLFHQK
Sequence of Pyruvate kinase PKM (Homo sapiens) (P14618 whole entry, looked up): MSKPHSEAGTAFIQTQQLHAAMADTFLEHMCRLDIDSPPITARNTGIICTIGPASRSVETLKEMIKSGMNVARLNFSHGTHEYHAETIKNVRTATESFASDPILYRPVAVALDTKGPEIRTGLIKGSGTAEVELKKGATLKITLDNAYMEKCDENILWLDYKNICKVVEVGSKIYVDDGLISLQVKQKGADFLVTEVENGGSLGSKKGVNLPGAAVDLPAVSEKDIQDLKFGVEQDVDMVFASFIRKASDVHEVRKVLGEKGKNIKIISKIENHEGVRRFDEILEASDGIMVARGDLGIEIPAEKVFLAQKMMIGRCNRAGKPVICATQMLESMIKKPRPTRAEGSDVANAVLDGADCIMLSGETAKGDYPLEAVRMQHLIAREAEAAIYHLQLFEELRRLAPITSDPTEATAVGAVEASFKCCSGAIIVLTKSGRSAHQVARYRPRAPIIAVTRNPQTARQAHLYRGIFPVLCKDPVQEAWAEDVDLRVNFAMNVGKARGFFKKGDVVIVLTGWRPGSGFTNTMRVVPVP
Sequence of Cytochrome P450 2D6 (Homo sapiens) (P10635 whole entry, looked up): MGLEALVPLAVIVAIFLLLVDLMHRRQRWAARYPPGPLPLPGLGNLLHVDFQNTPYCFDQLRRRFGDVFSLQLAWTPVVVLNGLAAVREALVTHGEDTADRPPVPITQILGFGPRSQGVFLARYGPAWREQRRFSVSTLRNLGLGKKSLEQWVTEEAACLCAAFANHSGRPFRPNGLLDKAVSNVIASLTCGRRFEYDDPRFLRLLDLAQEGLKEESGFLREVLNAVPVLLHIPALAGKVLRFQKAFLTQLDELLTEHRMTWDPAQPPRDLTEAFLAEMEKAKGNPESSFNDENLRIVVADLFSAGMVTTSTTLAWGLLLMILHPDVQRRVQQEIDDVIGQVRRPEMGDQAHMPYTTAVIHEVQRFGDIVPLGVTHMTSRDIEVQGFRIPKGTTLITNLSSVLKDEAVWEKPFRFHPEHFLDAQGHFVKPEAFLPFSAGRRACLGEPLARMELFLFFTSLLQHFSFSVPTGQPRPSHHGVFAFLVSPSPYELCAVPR
Sequence of Guanine nucleotide-binding protein G(i) subunit alpha-1 (Homo sapiens) (P63096 whole entry, looked up): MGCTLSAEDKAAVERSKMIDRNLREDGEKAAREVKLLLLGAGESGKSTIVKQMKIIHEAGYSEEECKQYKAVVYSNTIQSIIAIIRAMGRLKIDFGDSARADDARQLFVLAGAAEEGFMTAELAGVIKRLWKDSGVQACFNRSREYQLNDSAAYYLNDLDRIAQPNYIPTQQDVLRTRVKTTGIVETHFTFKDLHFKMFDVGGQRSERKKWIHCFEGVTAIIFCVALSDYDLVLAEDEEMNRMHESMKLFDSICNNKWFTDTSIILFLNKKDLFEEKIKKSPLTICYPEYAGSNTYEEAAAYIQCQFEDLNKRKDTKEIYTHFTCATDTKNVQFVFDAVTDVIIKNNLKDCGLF
Sequence of 3',5'-cyclic-AMP phosphodiesterase 4B (Homo sapiens) (Q07343 whole entry, looked up): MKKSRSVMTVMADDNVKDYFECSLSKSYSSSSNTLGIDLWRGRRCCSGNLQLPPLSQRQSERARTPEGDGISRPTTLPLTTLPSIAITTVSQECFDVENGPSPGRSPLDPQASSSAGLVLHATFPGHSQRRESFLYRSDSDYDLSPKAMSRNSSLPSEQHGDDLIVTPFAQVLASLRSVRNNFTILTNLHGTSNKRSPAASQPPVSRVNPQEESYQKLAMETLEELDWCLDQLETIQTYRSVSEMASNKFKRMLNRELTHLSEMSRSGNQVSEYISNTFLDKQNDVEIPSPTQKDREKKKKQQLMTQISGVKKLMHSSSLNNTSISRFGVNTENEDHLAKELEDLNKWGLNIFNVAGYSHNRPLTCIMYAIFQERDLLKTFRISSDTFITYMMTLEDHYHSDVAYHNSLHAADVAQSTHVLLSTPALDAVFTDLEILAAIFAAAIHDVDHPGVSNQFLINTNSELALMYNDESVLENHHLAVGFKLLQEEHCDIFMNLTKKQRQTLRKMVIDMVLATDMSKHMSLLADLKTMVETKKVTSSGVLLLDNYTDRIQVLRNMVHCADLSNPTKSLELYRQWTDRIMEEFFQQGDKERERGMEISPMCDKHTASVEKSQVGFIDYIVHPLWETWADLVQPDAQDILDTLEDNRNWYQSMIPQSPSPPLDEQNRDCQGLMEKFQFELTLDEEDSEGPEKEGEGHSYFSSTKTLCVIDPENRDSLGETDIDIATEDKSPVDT
Sequence of Cytochrome P450 2C9 (Homo sapiens) (P11712 whole entry, looked up): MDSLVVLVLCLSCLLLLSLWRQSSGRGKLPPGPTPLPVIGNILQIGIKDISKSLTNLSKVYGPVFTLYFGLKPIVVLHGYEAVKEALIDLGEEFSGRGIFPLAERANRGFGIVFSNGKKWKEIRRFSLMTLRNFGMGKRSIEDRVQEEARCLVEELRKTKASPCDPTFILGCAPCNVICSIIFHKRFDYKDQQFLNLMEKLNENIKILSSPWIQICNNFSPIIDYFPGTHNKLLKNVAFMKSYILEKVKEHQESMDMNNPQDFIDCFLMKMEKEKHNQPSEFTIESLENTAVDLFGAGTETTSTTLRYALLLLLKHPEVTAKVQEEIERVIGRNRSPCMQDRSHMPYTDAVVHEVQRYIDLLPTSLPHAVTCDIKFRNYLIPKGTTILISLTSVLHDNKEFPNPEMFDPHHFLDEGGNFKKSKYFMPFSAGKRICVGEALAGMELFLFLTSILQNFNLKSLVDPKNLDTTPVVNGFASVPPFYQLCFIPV

Regarding `Cn1c(=O)c2[nH]c(CCS)nc2n(C)c1=O`, the activity change, negative = inhibition was 3.25% in [1] and -18% in test [3]. For the same molecule, the Potency result in [2], in test [7], in test [8] and in test [9] was “inactive” throughout. In addition, the activity, negative = inhibition in test [4] was 3.06%. Also, the Potency in [5] was > 46 µM; in test [6], > 9.22 µM.
Regarding `COc1cc2nncc(SCc3ccc(Cl)c(Cl)c3)c2cc1OC`, the activity change, negative = inhibition in test [1] is 0.364%; in [3], 1.06%. Also, the Potency was 0.794 µM (active) in test [2], > 46 µM in test [5], > 9.22 µM in [6] and 2.51 µM (active) in [10]. The activity, negative = inhibition in test [4] was -13.6%. Further, the Potency entry in [7], in test [8] and in test [9] was “inactive” each time.
`C[C@H](O)[C@H](O)[C@@H]1CNc2nc(N)[nH]c(=O)c2N1`: the activity change, negative = inhibition in [1] was 7.68% [at 38 µM]; in [3], 7.39% [at 38 µM]. Also, the Potency result in [2], in test [7], in test [8], in [12] and in [16] was “inactive” each time. For the same molecule, the activity, negative = inhibition in test [4] was 18.8% [at 38 µM]. Moreover, the Potency in test [5] and in test [6] was > 46 µM each time. Further, the result in test [11], in test [13], in [14] and in test [15] was inactive.
Regarding `OC[C@@H]1O[C@H](O)[C@@H](Cl)[C@H](O)[C@@H]1O`, the activity change, negative = inhibition in test [1] was -0.164% [at 38 µM]; in [3], 4.5% [at 38 µM]. Further, the Potency result in test [2], in test [8] and in test [12] was “inactive” each time. In addition, the activity, negative = inhibition in test [4] was 14% [at 38 µM]. Further, the Potency in test [5] and in [6] was > 46 µM in each case. Besides, the result in test [11], in [14] and in test [15] was inactive.
Consider `C[C@@]12CCC(=O)C=C1CC[C@H]1[C@H]3CC[C@](O)(C(=O)CO)[C@]3(C)CC[C@@H]12`, for which the results for the activity change, negative = inhibition in [1] and in [3] were 16% [at 38 µM] and -2.8% [at 38 µM], respectively. The Potency entry in test [2], in test [7], in test [8], in [17] and in [18] was “inactive” each time. The activity, negative = inhibition in test [4] was -40.3% [at 38 µM]. In addition, in test [5], the Potency is 0.114 µM (active).
As to `O=C(Nc1ccccc1)N1CCC2(CC1)CCN(C(=O)c1ccco1)CC2`, the results for the activity change, negative = inhibition in [1] and in [3] were -11.7% and -5.38%, respectively. Further, the figures for the Potency in test [2] and in test [6] were 10 µM (active) and > 46 µM, respectively. In test [4], the activity, negative = inhibition was 15.9%. Moreover, the Potency entry in [7] and in test [8] was “inactive” each time.
`O=C(O)[C@H]1C[C@H](C(=O)O)N1`: the activity change, negative = inhibition in test [1] was -0.354% [at 38 µM] and 2.92% [at 38 µM]; in test [3], 3.19% [at 38 µM] and 0.467% [at 38 µM]. The Potency result in test [2], in test [8], in test [17], in [18], in test [10] and in test [12] was “inactive” each time. Moreover, in test [16], the Potency result is “inactive”. Also, the activity, negative = inhibition in [4] is -10.2% [at 38 µM]. Moreover, the Potency in test [5] and in test [6] was > 46 µM in each case. Moreover, the outcome in test [11], in test [19], in test [14] and in [15] was inactive.
